# Hits are enriched below; roughly 4.1% of the tested compounds scored in any of these assays.
# ssDAF12 agonist = activates DAF-12 receptor from parasite S. stercoralis; HEK293 ssDAF-12/GRIP1 lit1-tk-luc reporter, luminescence; % of 3 µM dafachronic acid response; activation, % at 6.8 µM; hit rate 1% among 370,000; AID 652126;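 active = activation above the mean over all tested compounds plus 3 SD, cut at about 0.9% in these data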;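 also: 0% = DMSO-only wells and 100% = 3 µM delta7-dafachronic acid wells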
# DAX1 inh-1 = NR0B1 (DAX1) inhibition. inhibition, % at 6.75 µM. hit rate 0.99% among 340,000. P51843. HEK293 Gal4-DAX1 luciferase reporter, luminescence. AID 504766;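 active = inhibition above the mean over all tested compounds plus 3 SD, cut at about 4.2% in these data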;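 also: 0% = DAX1-transfected cells with DMSO and 100% = empty-vector control cells with DMSO; inhibition shows as a rise in luminescence from relieved DAX1 repression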
# Target sequence (P51843 207-470 limits assumed): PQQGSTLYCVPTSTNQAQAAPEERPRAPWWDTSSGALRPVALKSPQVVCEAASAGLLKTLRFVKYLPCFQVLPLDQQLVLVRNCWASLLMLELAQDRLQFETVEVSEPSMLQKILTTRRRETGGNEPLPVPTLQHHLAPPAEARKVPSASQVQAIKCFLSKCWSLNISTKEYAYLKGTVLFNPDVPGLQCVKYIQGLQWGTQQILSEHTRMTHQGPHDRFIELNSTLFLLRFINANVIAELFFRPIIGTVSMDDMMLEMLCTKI
# DAX1 inh-2 = inhibitors of DAX1 repression of SF-1 activated StAR promoter; HEK293T StAR-luciferase reporter, SF-1/DAX-1 repression relief; inhibition, % at 6.8 µM; hit rate 1.1% among 370,000; AID 652010;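 active = inhibition above the mean over all tested compounds plus 3 SD, cut at about 3.6% in these data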;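 also: 0% = DAX-1 cells with DMSO and 100% = cells lacking DAX-1 with DMSO; higher inhibition means more luminescence from relief of DAX-1 repression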
# hgDAF12 agonist = activates the H. glycines DAF-12 receptor ligand-binding domain | hit rate 1.8% among 370,000 | HEK293 GAL4-hgDAF12 UAS-luciferase reporter, agonist luminescence; normalized to butyrate control | AID 687014 | activation, % at 6.8 µM;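 active = activation above a cutoff set at the mean of all screened compounds plus 3 SD, cut at about 10% in these data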;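 also: 0% = DMSO wells and 100% = sodium butyrate wells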
# hcDAF12 agonist = activates DAF-12 receptor from parasite H. contortus | hit rate 1.4% among 370,000 | HEK293 hcDAF-12 lit1-tk-luc reporter, luminescence; 0% DMSO, 100% Δ7-dafachronic acid | AID 652067 | activation, % at 6.8 µM;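 active = activation above the mean of all tested compounds plus 3 SD, cut at about 5.5% in these data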;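 also: 100% = response to 3 µM Δ7-dafachronic acid high control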
# Active calls of the source: *; / = no result shown.
SMILES,ssDAF12 agonist,DAX1 inh-1,DAX1 inh-2,hgDAF12 agonist,hcDAF12 agonist
Cc1ccsc1/C=N/Nc1ncc(Cl)cc1Cl,0.1,1.4,3.2,11.2*,3.5
COCCN(C(=S)Nc1ccccc1C)C(C)c1ccco1 (configuration not stated),-0.1,1.8,0.2,-2.3,-0.8
O=C(NCC(c1ccco1)N1CCCC1)c1cc2ccccc2s1 (configuration not stated),0.9*,1.1,1.4,3.5,1.0
O=C(CN1C(=O)c2ccccc2S1(=O)=O)NC1CCCCCC1,-1.2,6.2*,-0.3,12.5*,0.8
CC(C)NC(=O)COc1cccc2ccccc12,-1.8,1.9,-0.3,-1.7,-0.5
c1ccc(-c2c[nH]c3cccc(-c4cc5ccccc5o4)c23)cc1,-0.4,/,-0.7,3.0,3.1
COc1ccccc1C(=O)N/N=C/c1ccc2c(c1)OCO2,-1.0,1.4,0.8,8.1,0.5
COc1ccccc1C(=O)NC(C)C(c1cccs1)N1CCOCC1 (configuration not stated),1.7*,1.3,0.4,2.6,2.2
O=C(CN1C(=O)C2CC=CCC2C1=O)Nc1ccccc1N1CCCC1 (configuration not stated),-1.4,0.0,-0.7,3.5,0.1
COc1ccc(CCNC(=O)CSc2nnc3ccc(-c4cccnc4)nn23)cc1OC,-1.4,-1.4,-0.5,-4.8,-1.9
CC(C)C(=O)OCCCN1C(=O)CCC12CCC(c1ccccc1)CC2 (configuration not stated),-1.4,/,-0.5,-1.9,1.6
CCC(=O)c1ccc(OCc2ccc(C#N)cc2)cc1,0.1,1.9,2.1,12.4*,0.1
O=C(NNC(=O)c1ccccc1O)c1ccc(Br)cc1,-1.5,7.4*,0.1,5.1,-1.3
CC1=NN(C(=O)c2ccccc2F)C(O)(c2ccc(Cl)cc2)C1 (configuration not stated),-0.8,6.2*,0.9,6.2,1.6
CC(Oc1ccc(C(=O)NCCc2ccccc2)cc1)C(=O)O (configuration not stated),-1.1,1.5,0.5,-2.9,0.1
CN(CCO)c1ccc2c(c1)Oc1ccccc1CN(Cc1cn(Cc3ccccc3C(F)(F)F)nn1)S2(=O)=O,-0.7,/,2.1,0.6,-2.0
Cc1ccc(C)c(C(=O)COC(=O)c2c(-c3ccccc3)noc2C)c1,-1.1,-0.6,-2.1,4.0,-2.5
COc1cccc(OC)c1C(=O)NNC(=O)c1cccc(COc2ccc3c(c2)CCC3)c1,-0.7,-3.9,2.3,11.9*,2.4
CCCCC(=O)Nc1nc2ccc(C(=O)OC)cc2s1,-0.8,0.3,1.6,10.9*,1.4
COc1ccc(C2Nc3ccc4ccccc4c3-c3c2c(=O)oc2ccccc32)cc1 (configuration not stated),1.4*,0.3,0.1,0.7,3.6
CCOC(=O)c1c(C)nc2c(C)cccn12,-0.8,0.3,0.6,-1.5,-0.9
COc1cc(F)ccc1-c1csc(C(NC(C)=O)c2cccc(F)c2)n1 (configuration not stated),-0.9,/,4.2*,1.9,-0.1
Fc1ccc(NC(=S)Nc2cccc(Cl)c2)cc1,-1.2,1.1,-0.2,0.7,-1.5
Cc1cc(CNC(=O)Cn2nc(C)c([N+](=O)[O-])c2C)c2ccccc2n1,-1.9,0.2,4.3*,-2.4,-1.9
CCc1ccc(/C(C)=N\Nc2ccc([N+](=O)[O-])cc2)cc1,-0.2,4.3*,0.2,5.8,0.8
SMILES,ssDAF12 agonist,DAX1 inh-1,DAX1 inh-2,hgDAF12 agonist,hcDAF12 agonist
COCCNC(=O)COC(=O)CSCc1nc2ccccc2s1,0.1,-0.7,0.5,1.5,5.8*
C/C(=N/O)c1no[n+]([O-])c1/C(C)=N\O,-0.9,7.2*,-0.2,0.4,-0.7
CCCS(=O)(=O)NC(=O)C1(C)CCN(C(=O)c2c(F)ccc(C)c2F)C1 (configuration not stated),-0.9,/,0.1,4.7,-0.3
COc1cccc(NC(=O)c2cccc(Cl)c2)c1,-0.2,1.4,2.3,12.1*,3.6
CCN(CC)CCn1c2ccccc2c2nc3ccccc3nc21,0.1,2.1,-0.6,5.5,6.1*
COc1ccc(-c2nnn(CC(=O)N(CCCN3CCOCC3)C(C(=O)NC3CCCC3)c3ccco3)n2)cc1 (configuration not stated),-1.1,5.2*,-0.2,-2.4,-0.9
C[C@@H]1CN([C@@H](C)CO)C(=O)c2cc(N(C)C)ccc2O[C@@H]1CN(C)Cc1ccncc1,1.3*,1.2,0.2,1.7,-1.1
c1ccc(OCCSc2nc3ccccc3[nH]2)cc1,-1.4,4.7*,0.2,1.0,-0.7
CCOc1cc(C(=O)Nc2cccnc2)cc(OCC)c1OCC,1.2*,1.2,-1.0,1.0,3.7
O=C(CSc1nc2ccccc2nc1N1CCCCC1)N1CCN(S(=O)(=O)c2ccccc2)CC1,-1.1,/,-1.1,4.2,-3.7
C[C@@H]1ON(C)[C@H]2C[C@H]3c4[nH]c5ccccc5c4CCN3C[C@@H]12,1.4*,2.6,0.1,-0.6,2.7
CC(=O)c1nc2ccccc2n1CCc1ccccc1,1.2*,1.5,0.0,1.2,-0.3
Cn1c(/N=C/c2c(O)ccc3ccccc23)nc2ccccc21,1.3*,-0.4,-1.4,-2.6,0.0
COc1cc(/C=C2/C(=N)N3N=C(CC(=O)N4CCOCC4)SC3=NC2=O)ccc1OCc1ccc(F)cc1,0.0,0.6,3.8*,9.3,3.2
CCc1cc(CNC(=O)CCc2nnc(CCCc3ccccc3)o2)on1,-0.6,3.4,1.1,13.0*,2.8
CCOc1cc(Br)cc(C(c2c(C(=O)O)[nH]c3ccccc23)c2c(C(=O)O)[nH]c3ccccc23)c1O,-0.9,-0.8,0.4,2.4,4.9
Cc1[nH]c2ccc(F)cc2c1CCN1C(=O)OC(C)(C)C1(C)O (configuration not stated),-0.4,7.3*,0.8,-4.0,-1.9
O=C(CSc1ccccc1F)Nc1ccc(N2CCOCC2)cc1,-0.5,1.0,-2.5,11.8*,1.2
CCc1cc(C(=O)NNC(=S)Nc2cccc(C)c2)cs1,-1.4,1.9,1.6,6.1,0.7
CN(Cc1ccccc1)C(=O)OCc1cn(Cc2c(F)cccc2F)nn1,-0.9,/,0.3,-0.9,-3.2
CCCCC(=O)N1CCC(NS(=O)(=O)c2ccc3c(c2)CCN3C(C)=O)CC1,-1.7,/,-1.7,-1.7,-1.4
Cn1cccc1C(=O)NC(=O)CSc1nc2ccccc2s1,1.0*,-0.5,1.4,4.4,4.5
O=C([C@@H]1C[C@H]1c1ccccc1)N1CC[C@H]2[C@H](CCCN2Cc2ccc(F)cc2)C1,-1.8,/,-0.6,0.0,-1.5
Cn1c(=O)c2cc(S(=O)(=O)N3CCN(c4ccc(F)cc4)CC3)ccc2n(C)c1=O,-1.2,/,-0.4,-0.1,-1.2
C[C@@H]1CCCCO[C@H](CN(C)Cc2ccncc2)[C@@H](C)CN([C@H](C)CO)C(=O)c2cc(N(C)C)ccc2O1,-0.8,/,-0.5,1.4,-1.0
C/C(CCc1ccc2c(c1)OCO2)=N\NC(=O)c1ccc(C)cc1C,-0.4,0.4,2.1,12.7*,1.0
COc1ccccc1C(=O)NNC(=O)c1cccc(C)c1,1.1*,2.0,1.5,7.9,5.2
